{"source": "PubChem BioAssay (NCI)", "assay": "NCI Yeast Anticancer Drug Screen. Data for the wt1 strain (AID 149);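 further: 0% = growth of vehicle-treated wt1 cultures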", "conditions": "S. cerevisiae wt1 strain (SPY 50644) growth inhibition, stronger effect = higher value", "method": "Growth inhibition of yeast strains with defined genetic alterations is measured as a screen for potential anti-cancer activity. Selected strains with alterations in DNA damage repair or cell cycle control were exposed to compounds and growth inhibition was measured relative to vehicle treated controls. The strain used in this assay is wt1", "note": "About 79,000 compounds went through this panel and 15% of them were active in at least one assay; those are over-represented in the sample as a whole. Values without a mark were called inactive. Active and inactive are the calls of the source. No stated cut-off is given here; in the data, active means growth inhibition above about 70%; inactive means the rest."}
{"smiles": "Cc1ccc(Sc2ccccc2N)cc1", "values": [{"measurement": "growth inhibition", "setting": "at 1.2 µM", "value": 16, "unit": "%"}, {"measurement": "growth inhibition", "setting": "at 3.7 µM", "value": 6, "unit": "%"}, {"measurement": "growth inhibition", "setting": "at 11.0 µM", "value": -7, "unit": "%"}, {"measurement": "growth inhibition", "setting": "at 33.0 µM", "value": 42, "unit": "%"}, {"measurement": "growth inhibition", "setting": "at 100.0 µM", "value": "99% (active)"}]}
{"smiles": "O=c1[nH]c(-c2ccccc2)nc2c1sc1nc3ccccc3n12", "values": [{"measurement": "growth inhibition", "setting": "at 1.2 µM", "value": -24, "unit": "%"}, {"measurement": "growth inhibition", "setting": "at 3.7 µM", "value": -25, "unit": "%"}, {"measurement": "growth inhibition", "setting": "at 11.0 µM", "value": -20, "unit": "%"}, {"measurement": "growth inhibition", "setting": "at 33.0 µM", "value": -25, "unit": "%"}, {"measurement": "growth inhibition", "setting": "at 100.0 µM", "value": -17, "unit": "%"}]}
{"smiles": "Nc1cc(N)c(N=Nc2cccc3c(S(=O)(=O)O)cccc23)cc1N=Nc1cc([N+](=O)[O-])ccc1O", "values": [{"measurement": "growth inhibition", "setting": "at 1.2 µM", "value": 7, "unit": "%"}, {"measurement": "growth inhibition", "setting": "at 3.7 µM", "value": 13, "unit": "%"}, {"measurement": "growth inhibition", "setting": "at 11.0 µM", "value": 7, "unit": "%"}, {"measurement": "growth inhibition", "setting": "at 33.0 µM", "value": 8, "unit": "%"}, {"measurement": "growth inhibition", "setting": "at 100.0 µM", "value": 19, "unit": "%"}]}
{"smiles": "Cc1cc(C)nc(NS(=O)(=O)c2ccc(Nc3c4ccccc4nc4c(C(=O)NCCO)cccc34)cc2)n1", "values": [{"measurement": "growth inhibition", "setting": "at 1.2 µM", "value": -1, "unit": "%"}, {"measurement": "growth inhibition", "setting": "at 3.7 µM", "value": -2, "unit": "%"}, {"measurement": "growth inhibition", "setting": "at 11.0 µM", "value": -2, "unit": "%"}, {"measurement": "growth inhibition", "setting": "at 33.0 µM", "value": -35, "unit": "%"}, {"measurement": "growth inhibition", "setting": "at 100.0 µM", "value": -9, "unit": "%"}]}
{"smiles": "CCOC1Oc2ccccc2-c2nc(N)ncc21", "note": "(stereo not given)", "values": [{"measurement": "growth inhibition", "setting": "at 1.2 µM", "value": -4, "unit": "%"}, {"measurement": "growth inhibition", "setting": "at 3.7 µM", "value": -1, "unit": "%"}, {"measurement": "growth inhibition", "setting": "at 11.0 µM", "value": 1, "unit": "%"}, {"measurement": "growth inhibition", "setting": "at 33.0 µM", "value": -1, "unit": "%"}, {"measurement": "growth inhibition", "setting": "at 100.0 µM", "value": -14, "unit": "%"}]}
{"smiles": "CCOc1ccc(NC(=O)C2=C(C)NC(C)=C(C(=O)Nc3ccc(OCC)cc3)C2c2cccc([N+](=O)[O-])c2)cc1", "values": [{"measurement": "growth inhibition", "setting": "at 1.2 µM", "value": 1, "unit": "%"}, {"measurement": "growth inhibition", "setting": "at 3.7 µM", "value": -3, "unit": "%"}, {"measurement": "growth inhibition", "setting": "at 11.0 µM", "value": -5, "unit": "%"}, {"measurement": "growth inhibition", "setting": "at 33.0 µM", "value": -28, "unit": "%"}, {"measurement": "growth inhibition", "setting": "at 100.0 µM", "value": "79% (active)"}]}
{"smiles": "Oc1ccc2ccccc2c1CCc1c(O)ccc2ccccc12", "values": [{"measurement": "growth inhibition", "setting": "at 1.2 µM", "value": 5, "unit": "%"}, {"measurement": "growth inhibition", "setting": "at 3.7 µM", "value": 17, "unit": "%"}, {"measurement": "growth inhibition", "setting": "at 11.0 µM", "value": 19, "unit": "%"}, {"measurement": "growth inhibition", "setting": "at 33.0 µM", "value": 52, "unit": "%"}, {"measurement": "growth inhibition", "setting": "at 100.0 µM", "value": "88% (active)"}]}
{"smiles": "CC(=O)Nc1ccc2c(c1)Cc1cc(N=C3C=CC(=O)O3)ccc1-2", "values": [{"measurement": "growth inhibition", "setting": "at 1.2 µM", "value": 0, "unit": "%"}, {"measurement": "growth inhibition", "setting": "at 3.7 µM", "value": 14, "unit": "%"}, {"measurement": "growth inhibition", "setting": "at 11.0 µM", "value": 41, "unit": "%"}, {"measurement": "growth inhibition", "setting": "at 33.0 µM", "value": "99% (active)"}, {"measurement": "growth inhibition", "setting": "at 100.0 µM", "value": "99% (active)"}]}
